PubChem BioAssay (Tox21)
Values joined by “and” are separate entries in the source; they are usually repeats but may differ in a detail not shown here. Equal values may be shown once. Active and inactive are the calls of the source. Unless noted, the call rests on the fitted dose curve; in most records, active means well fitted curve in the direction sought with a large enough effect in the repeat runs; inconclusive means weak or mixed curves; inactive means no such curve, though single readings can be large; an effect the other way counts as inactive or inconclusive.

Key:
[1] = qHTS assay for small molecule disruptors of the mitochondrial membrane potential (AID 720635); conditions: HepG2 mitochondrial membrane potential, Mito-MPS dye ratio; series mostly up to 83.2 µM; further: potency means the concentration at half of the fitted maximal effect
In short: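 Mitochondrial membrane potential tracked with Mito-MPS dye, red aggregates (ex 540/em 590 nm) against green monomers (ex 490/em 535 nm). Compound treatment 1 hr at 37C, dye 30 min in HepG2.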

[2] = qHTS assay to test for compound auto fluorescence at 535 nm (green) in HepG2 cells (AID 720675); conditions: green autofluorescence 485/535 nm, 1 h; series mostly up to 46 µM
[3] = qHTS assay to test for compound auto fluorescence at 460 nm (blue) in HEK293 cell free culture (AID 720681); conditions: cell-free medium, autofluorescence 405/460 nm (blue); series mostly up to 46 µM
In short: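 Blue fluorescence (Ex 405/Em 460 nm, triamterene-equivalent) was read immediately after pin transfer of compound or DMSO into medium (DMEM, 10% FBS) without cells.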

[4] = qHTS assay to test for compound auto fluorescence at 535 nm (green) in HepG2 cell free culture (AID 720686); conditions: Cell-free medium, green autofluorescence 485/535 nm; series mostly up to 46 µM
[5] = molecular target: Glucocorticoid receptor (Homo sapiens) (UniProt P04150); experiment: qHTS assay to identify small molecule agonists of the glucocorticoid receptor (GR) signaling pathway (AID 720691; active means well fitted activation curve with a large enough effect in the signal ratio in the repeat runs, not every such curve was filed as active; inconclusive means weak or mixed curves, or effect the other way; inactive means no such curve, though single readings can be large or run the other way; the % refers to the signal ratio); conditions: GR-bla HeLa, beta-lactamase reporter ratio, 18 h; series mostly up to 62.4 µM
Chain of Glucocorticoid receptor (Homo sapiens) (P04150 whole entry, looked up): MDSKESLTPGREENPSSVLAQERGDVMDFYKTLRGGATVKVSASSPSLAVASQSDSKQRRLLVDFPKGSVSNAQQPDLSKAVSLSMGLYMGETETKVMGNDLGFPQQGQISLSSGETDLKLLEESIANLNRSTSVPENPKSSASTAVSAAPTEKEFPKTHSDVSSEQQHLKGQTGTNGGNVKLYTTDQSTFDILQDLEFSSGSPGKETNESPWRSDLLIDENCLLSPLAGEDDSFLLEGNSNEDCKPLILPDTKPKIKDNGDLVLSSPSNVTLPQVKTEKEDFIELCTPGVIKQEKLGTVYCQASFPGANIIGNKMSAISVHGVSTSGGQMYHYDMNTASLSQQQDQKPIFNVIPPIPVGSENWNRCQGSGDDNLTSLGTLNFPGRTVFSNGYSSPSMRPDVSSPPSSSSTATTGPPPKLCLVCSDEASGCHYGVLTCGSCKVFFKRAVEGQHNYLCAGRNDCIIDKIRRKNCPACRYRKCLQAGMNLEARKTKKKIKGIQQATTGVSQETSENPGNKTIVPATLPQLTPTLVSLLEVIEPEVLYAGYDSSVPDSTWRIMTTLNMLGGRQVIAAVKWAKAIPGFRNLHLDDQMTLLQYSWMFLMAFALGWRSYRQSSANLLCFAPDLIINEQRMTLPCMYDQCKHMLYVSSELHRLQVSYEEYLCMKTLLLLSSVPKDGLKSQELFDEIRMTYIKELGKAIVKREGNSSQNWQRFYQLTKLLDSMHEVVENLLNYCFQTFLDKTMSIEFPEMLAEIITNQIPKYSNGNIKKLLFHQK
In short: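 GR-bla HeLa cells carrying a GRE-driven beta-lactamase reporter, exposed to compounds for 18 h at 37 C. Reporter activation read as fluorescence after 2 h with LiveBLAzer B/G FRET substrate at room temperature.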

[6] = qHTS assay to identify small molecule antagonists of the glucocorticoid receptor (GR) signaling pathway - cell viability counter screen (AID 720693); conditions: GR-bla HeLa viability, CellTiter-Glo luminescence, 18 h, with 5 nM dexamethasone present; series mostly up to 58.5 µM; further: nearly all actives have a fitted effect of over 55% in size; further: potency means the concentration at half of the fitted maximal effect
[7] = qHTS assay for identifying genotoxic compounds that show differential cytotoxicity against isogenic chicken DT40 cell lines with known DNA damage response pathways - wild type cell line (AID 743012); conditions: DT40 wild type chicken cells viability, CellTiter-Glo, 40 h; series mostly up to 68.4 µM; further: nearly all actives have a fitted effect of over 60% in size; further: potency means the concentration at half of the fitted maximal effect
In short: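 Wild-type DT40 cells (300/well) exposed to compounds for 40 hours at 37 C/5% CO2. Viability read by CellTiter-Glo luminescence after 30 min at room temperature.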

[8] = qHTS assay for identifying genotoxic compounds that show differential cytotoxicity against isogenic chicken DT40 cell lines with known DNA damage response pathways - Rev3 mutant cell line (AID 743014); conditions: chicken DT40 Rev3-/- viability, CellTiter-Glo, 40 h; series mostly up to 68.4 µM; further: nearly all actives have a fitted effect of over 55% in size; further: potency means the concentration at half of the fitted maximal effect
[9] = qHTS assay to identify small molecule antagonists of the androgen receptor (AR) signaling pathway - cell viability counter screen (AID 743033; further: nearly all actives have a fitted effect of over 45% in size; further: potency means the concentration at half of the fitted maximal effect); conditions: AR-bla HEK293 viability, CellTiter-Glo luminescence, 16 h; series mostly up to 58.5 µM
[10] = qHTS assay to identify small molecule antagonists of the thyroid receptor (TR) signaling pathway - cell viability counter screen (AID 743064); conditions: GH3.TRE-Luc viability, CellTiter-Fluor, 24 h; series mostly up to 70.3 µM; further: nearly all actives have a fitted effect of over 50% in size; further: potency means the concentration at half of the fitted maximal effect
In short: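 In rat pituitary GH3.TRE-Luc reporter cells co-exposed to compound and 1 nM T3 for 23.5 h, cytotoxicity was assessed with CellTiter-Fluor in the same wells, read by fluorescence.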

[11] = test system: thyroid hormone receptor (rat, GH3 cells); experiment: qHTS assay to identify small molecule agonists of the thyroid receptor (TR) signaling pathway (AID 743066; calls by dose curve); conditions: GH3.TRE-Luc cells, TR agonist luciferase, 24 h; series mostly up to 83.9 µM
[12] = qHTS assay to identify small molecule antagonists of the estrogen receptor alpha (ER-alpha) signaling pathway - cell viability counter screen (AID 743074; calls by dose curve;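 further: HEK293 cells carrying ER-alpha-UAS-bla reporter stimulated with 17beta-estradiol; nearly all actives have a fitted effect of over 45% in size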; further: potency means the concentration at half of the fitted maximal effect); conditions: ERalpha-bla HEK293 viability, CellTiter-Glo luminescence, 18 h; series mostly up to 69.4 µM
[13] = molecular target: Estrogen receptor (Homo sapiens) (UniProt P03372); experiment: qHTS assay to identify small molecule agonists of the estrogen receptor alpha (ER-alpha) signaling pathway (AID 743075; calls by dose curve;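 further: HEK293 GripTite cells with ER-alpha and UAS-driven beta-lactamase reporter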; further: potency means the concentration at half of the fitted maximal effect); conditions: HEK293 ER-alpha-UAS-bla, beta-lactamase FRET ratio, 18 h; series mostly up to 70.1 µM
Chain of Estrogen receptor (Homo sapiens) (P03372 whole entry, looked up): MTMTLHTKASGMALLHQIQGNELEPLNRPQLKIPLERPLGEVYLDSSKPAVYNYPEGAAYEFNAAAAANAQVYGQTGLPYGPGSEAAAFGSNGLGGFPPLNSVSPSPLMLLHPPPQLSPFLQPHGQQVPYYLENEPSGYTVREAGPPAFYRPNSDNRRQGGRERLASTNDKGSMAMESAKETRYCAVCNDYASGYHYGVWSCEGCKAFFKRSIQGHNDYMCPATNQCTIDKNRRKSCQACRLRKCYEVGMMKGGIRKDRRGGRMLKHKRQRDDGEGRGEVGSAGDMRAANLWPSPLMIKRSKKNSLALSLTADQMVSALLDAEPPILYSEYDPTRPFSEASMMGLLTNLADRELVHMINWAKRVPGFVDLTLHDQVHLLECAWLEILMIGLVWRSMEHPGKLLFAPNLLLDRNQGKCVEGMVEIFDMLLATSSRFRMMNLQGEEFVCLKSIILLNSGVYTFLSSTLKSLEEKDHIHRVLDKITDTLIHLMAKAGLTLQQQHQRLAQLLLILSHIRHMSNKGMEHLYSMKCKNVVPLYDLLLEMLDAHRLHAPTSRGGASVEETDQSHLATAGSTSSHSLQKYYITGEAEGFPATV

[14] = molecular target: Estrogen receptor (Homo sapiens) (UniProt P03372); experiment: qHTS assay to identify small molecule agonists of the estrogen receptor alpha (ER-alpha) signaling pathway using the BG1 cell line (AID 743079); conditions: BG1Luc4E2 cells, ERE-luciferase agonist, 22 h; series mostly up to 70.3 µM; further: nearly all actives have a fitted effect of over 20% in size; further: potency means the concentration at half of the fitted maximal effect
[15] = qHTS assay to identify small molecule that activate the aryl hydrocarbon receptor (AhR) signaling pathway - cell viability counter screen (AID 743086); conditions: HepG2-AhR-luc viability, CellTiter-Fluor, 24 h; series mostly up to 70.3 µM;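 further: HepG2 liver cells carrying the AhR DRE luciferase reporter; nearly all actives have a fitted effect of over 45% in size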
In short: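 Cytotoxicity counter screen: CellTiter-Fluor signal (30 min, 37 C) in 4000 HepG2 cells/well carrying the DRE-luciferase reporter, following 24 h compound exposure at 37 C.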

[16] = molecular target: Nuclear receptor subfamily 1 group I member 2 (Homo sapiens) (UniProt O75469); experiment: CYP3A4 induction through human pregnane X receptor (PXR) by small molecules, qHTS assay (AID 1346984); conditions: DPX-2 HepG2 PXR, CYP3A4-luciferin luminescence, 24 h; series mostly up to 46.1 µM; further: nearly all actives have a fitted effect of over 40% in size; further: potency means the concentration at half of the fitted maximal effect
In short: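 DPX-2 HepG2 cells carrying a PXR response element and CYP3A4-promoter luciferase construct, treated with compounds 24 hr at 37C. Then P450-Glo CYP3A4 Luciferin-IPA substrate (3uM final) for 3 hr at 37C, One-Glo added, luminescence read.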

[17] = qHTS assay to identify small molecule antagonists of the androgen receptor (AR) signaling pathway using the MDA cell line - cell viability counter screen (AID 743041; further: nearly all actives have a fitted effect of over 45% in size); conditions: MDA-kb2 viability, CellTiter-Fluor, 16 h, cells co-treated with R1881 androgen agonist; series mostly up to 70.3 µM
In short: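 R1881-driven MDA-kb2 AR-luc cells, 3,000/well, were dosed with library compounds for 16 h; cell health came from CellTiter-Fluor fluorescence in the reporter wells.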

[18] = qHTS assay to identify small molecule antagonists of the thyroid receptor (TR) signaling pathway (AID 743065); conditions: GH3.TRE-Luc, T3-stimulated luciferase inhibition, 23.5 h; series mostly up to 70.3 µM; further: nearly all actives have a fitted effect of over 55% in size; further: potency means the concentration at half of the fitted maximal effect
In short: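 Antagonism measured as loss of luciferase signal in GH3 cells stably carrying a TRE-luciferase reporter, co-treated with compound and T3 (1 nM final) for 23.5 h at 37 C. Viability was read in the same well by CellTiter-Fluor.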

[19] = molecular target: Peroxisome proliferator-activated receptor gamma (Homo sapiens) (UniProt P37231); experiment: qHTS assay to identify small molecule agonists of the peroxisome proliferator-activated receptor gamma (PPARg) signaling pathway (AID 743094; active means well fitted activation curve with a large enough effect in the signal ratio in the repeat runs, not every such curve was filed as active; inconclusive means weak or mixed curves, or effect the other way; inactive means no such curve, though single readings can be large or run the other way; the % refers to the signal ratio); conditions: HEK293H PPARg-UAS-bla, beta-lactamase FRET ratio, 17 h; series mostly up to 57 µM
Chain of Peroxisome proliferator-activated receptor gamma (Homo sapiens) (P37231 whole entry, looked up): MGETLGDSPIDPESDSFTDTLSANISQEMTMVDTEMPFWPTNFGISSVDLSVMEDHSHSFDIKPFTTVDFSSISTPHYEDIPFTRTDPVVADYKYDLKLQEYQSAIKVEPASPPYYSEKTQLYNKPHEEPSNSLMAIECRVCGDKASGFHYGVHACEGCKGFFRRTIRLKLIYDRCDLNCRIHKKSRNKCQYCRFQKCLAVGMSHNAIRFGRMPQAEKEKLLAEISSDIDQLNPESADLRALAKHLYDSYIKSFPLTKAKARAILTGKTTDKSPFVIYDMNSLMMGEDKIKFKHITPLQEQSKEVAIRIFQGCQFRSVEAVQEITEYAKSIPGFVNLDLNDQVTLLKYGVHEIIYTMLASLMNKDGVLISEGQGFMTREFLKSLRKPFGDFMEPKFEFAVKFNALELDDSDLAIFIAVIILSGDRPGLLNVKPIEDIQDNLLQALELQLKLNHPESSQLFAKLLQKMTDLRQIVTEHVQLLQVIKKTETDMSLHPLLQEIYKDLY
In short: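 GeneBLAzer PPARg UAS-bla HEK293H cells were plated, rested 5 h, then exposed to compounds for 17 h at 37C. Beta-lactamase activity was read by LiveBLAzer B/G FRET substrate fluorescence after 1 h at room temperature.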

[20] = qHTS assay to identify small molecule antagonists of the estrogen receptor alpha (ER-alpha) signaling pathway using the BG1 cell line (AID 743080; calls by dose curve;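 further: BG1 cells stimulated with 17beta-estradiol alongside compound; nearly all actives have a fitted effect of over 25% in size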); conditions: BG1Luc4E2 ERE-luciferase antagonist mode, luminescence; series mostly up to 70.3 µM
In short: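 BG1-Luc-4E2 cells (endogenous full-length ER-alpha, stable 4×ERE-luciferase) were starved 5 days in phenol-red-free medium with 10% charcoal-stripped FBS, plated 24 h, then given compound plus 17beta-estradiol for 21.5 h at 37 C; ONE-Glo luminescence read after 30 min.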

Measured: Potency

C[C@]12CC[C@H](O)C[C@H]1CC[C@@H]1[C@@H]2CC[C@]2(C)[C@@H](c3ccc(=O)oc3)C[C@H]3O[C@]132
active: [1] 2660 nM | [6] 2680 nM | [7] 7500 nM | [8] 13300 nM | [9] 1340 nM | [12] 1340 nM | [14] 944 nM | [16] 5010 nM
inactive: [2] | [3] | [4] | [5] | [10] | [11] | [13] | [15]

CC(Cc1ccccc1)NC=O (stereo not drawn)
inactive: [1] | [2] | [3] | [4] | [6] | [7] | [8] | [9] | [17] | [18] | [11] | [12] | [15] | [19] | [16]

C#CCN1CC(=O)N(COC(=O)C2C(C=C(C)C)C2(C)C)C1=O (stereo not drawn)
inactive: [2] | [3] | [4] | [5] | [6] | [7] | [8] | [9] | [17] | [10] | [18] | [11] | [12] | [13] | [14] | [20] | [15] | [19]

CCN(CC)CCO[C@H]1CC[C@@]2(C)C(=CC[C@@H]3[C@@H]2CC[C@]2(C)C(=O)CC[C@@H]32)C1
inactive: [1] | [2] | [3] | [4] | [6] | [9] | [17] | [10] | [11] | [13] | [14] | [20] | [15] | [19]
active: [7] 1330 nM | [8] 531 nM | [18] 21.1 µM | [16] 7940 nM

CCC/C=C/C=C/C(=O)O[C@H]1/C(=C/C(=O)OC)C[C@H]2C[C@H]([C@@H](C)O)OC(=O)C[C@H](O)C[C@@H]3C[C@H](OC(C)=O)C(C)(C)[C@](O)(C[C@@H]4C/C(=C/C(=O)OC)C[C@H](/C=C/C(C)(C)[C@]1(O)O2)O4)O3
active: [1] 3.8 nM | [7] 3.8 nM | [8] 3.8 nM | [10] 10.6 µM
inactive: [2] | [4] | [6] | [9] | [17] | [11] | [20] | [15] | [19]

O=C(C[C@@H]1NCCC[C@H]1O)Cn1cnc2cc(Br)c(Cl)cc2c1=O
inactive: [2] | [3] | [5] | [6] | [7] | [8] | [9] | [17] | [11] | [12] | [13] | [14] | [20] | [15] | [16]

CCCC(C)C1(CC)C(=O)NC(=O)NC1=O (stereo not drawn)
inactive: [2] | [3] | [4] | [6] | [7] | [8] | [9] | [17] | [10] | [18] | [11] | [12] | [13] | [14] | [20] | [15] | [19] | [16]

CN1[C@@H]2CC[C@H]1CC(OC1c3ccccc3CCc3ccccc31)C2 (stereo partly drawn)
active: [7] 7170 nM | [8] 10100 nM
inactive: [2] | [4] | [5] | [6] | [9] | [17] | [11] | [12] | [13] | [14] | [20] | [15] | [19] | [16]

C[C@]12C[C@H]3S[C@H]3C[C@@H]1CC[C@@H]1[C@@H]2CC[C@]2(C)[C@@H](O)CC[C@@H]12
active: [1] 11400 nM | [13] 256 nM [inconclusive] | [14] 143 nM
inactive: [2] | [3] | [4] | [5] | [6] | [8] | [17] | [10] | [18] | [11] | [12] | [15] | [19] | [16]

CC(C)[C@@]1(NC(=O)[C@@H]2C[C@@H]3c4cccc5[nH]cc(c45)C[C@H]3N(C)C2)O[C@@]2(O)[C@@H]3CCCN3C(=O)[C@H](Cc3ccccc3)N2C1=O
active: [1] 841 nM | [7] 29800 nM | [10] 23.7 µM and 21.1 µM | [18] 23.7 µM and 26.6 µM
inactive: [2] | [3] | [6] | [9] | [17] | [11] | [12] | [13] | [14] | [20]

O=C1Nc2ccc(Cl)cc2C(c2ccccc2Cl)=NC1O (stereo not drawn)
inactive: [1] | [2] | [3] | [4] | [5] | [6] | [8] | [9] | [10] | [18] | [11] | [12] | [13] | [14] | [20] | [15] | [19]

C=CC[C@]1(O)CC[C@H]2[C@@H]3CCC4=CCCC[C@@H]4[C@H]3CC[C@@]21C
active: [1] 9440 nM | [13] 952 nM [inconclusive] | [14] 376 nM
inactive: [2] | [3] | [4] | [5] | [6] | [7] | [8] | [9] | [17] | [12] | [15] | [19] | [16]
